Results taken from PubChem BioAssay (Tox21).
Inconclusive results are not listed. Unmarked numbers belong to inactive results. Calls of active or inactive are those of the source. Calls follow the shape of the dose curve; as a rule, active = well fitted cell-killing curve with a large enough effect in the repeat runs; inconclusive = weak or mixed curves, or effect the other way; inactive = flat fitted curve, though single readings scatter.

Test: Caspase-3/7 induction in HepG2 cells by small molecules, qHTS cell viability counter screen (AID 1346981); also: nearly all actives have a fitted effect of over 30% in size
Conditions: CellTiter-Fluor fluorescence, 17 h; series mostly up to 92.4 µM; activity change, negative = cytotoxicity: at the top concentration
Description: U.S. Tox21 Program National Center for Advancing Translational Sciences [NCATS] NIH Chemical Genomics Center [NCGC] U.S. Environmental Protection Agency [EPA] National Institutes of Environmental Health Sciences [NIEHS] National Toxicology Program [NTP] U.S. Food and Drug Administration [FDA] Tox21 Assay Overview: Apoptosis is a process of programmed cell death and plays a central role in the development of multicellular organisms. It is a highly regulated process and induces cell death by activating caspases, which are the members of cysteine aspartic acid-specific protease (caspase) family. Caspases involved in apoptosis are classified by their mechanism of action as initiator caspases (caspase-2, -8, -9 and -10) and executioner caspases (caspase-3, -6, and -7). Inhibition of apoptosis results in number of cancers, autoimmune diseases, inflammatory diseases and viral infection. To identify small molecule compounds that induce apoptosis, a homogeneous, luminescent Caspase-Glo 3/7 assay was used. Wild type HepG2 cells were used to screen Tox21 libraries for identifying caspase-3/7 activity inducers. Also cytotoxicity of the compounds was tested in parallel by measuring the cell viability using CellTiter-Fluor assay system in the same wells.
Tox21 Assay Protocol Summary: HepG2 cells were dispensed at 2,000 per well in 5uL of culture medium into white solid bottom 1536-well plates (Corning Life Sciences, Corning, NY) using a Multidrop Combi (Thermo Scientific, Waltham, MA) dispenser. The assay plates were incubated at 37 C and 5% CO2 for 5hr, and then 23nL of compounds dissolved in DMSO and positive control were transferred using a Pintool station ([…], San Diego, CA). The assay plates were incubated at 37C and 5% CO2 for 17hr. For cytotoxicity read, after 16hr incubation at 37C, 1uL CellTiter-Fluor reagent (Promega Corporation, Madison, WI) was added to each well of the assay plates using Flying Reagent Dispenser (FRD, Aurora Discovery, San Diego, CA). After 1hr incubation at 37C and 5% CO2, the fluorescence signal was quantified using a ViewLux plate reader (PerkinElmer, Shelton, CT).
% is scaled to controls: 0 for no effect and ±100 for the full control effect; potency is read from the fitted curve at half-maximal effect.

In order of falling “activity change, negative = cytotoxicity” value:
1. CC(C=O)Cc1ccc2c(c1)OCO2 (stereo not given)  9.97%
2. CSc1nc(N=[N+]=[N-])nc(NC(C)C)n1  8.54%
3. O=C(O)c1cccc(Cl)c1  7.27%
4. O=S(=O)(O)C(F)(F)C(F)(F)C(F)(F)C(F)(F)C(F)(F)C(F)(F)F  5.98%
5. CC1=NNC(=O)N(/N=C/c2cccnc2)C1  5.46%
6. CCCCc1ccc(O)cc1  4.84%
7. O=C(N[C@H]1CN2CCC1CC2)c1cc2ccoc2cn1  4.48%
8. CCOc1nc(C(Cl)(Cl)Cl)ns1  4.36%
9. CC(=O)CCc1ccc2c(c1)OCO2  4.24%
10. O=NN1CCN(N=O)CC1  3.66%
11. CCSC(=O)N(CC)C1CCCCC1  2.31%
12. CCOP(=O)(OCC)OP(=O)(OCC)OCC  2%
13. O=C(CCN1CC1)OCC(CO)(COC(=O)CCN1CC1)COC(=O)CCN1CC1  1.96%
14. CCC1(c2ccccc2)C(=O)N=C(O)NC1=O (stereo not given)  0.928%
15. CCCCc1c(C)nc(NCC)[nH]c1=O  0.662%
16. Oc1c(Cl)cccc1Cl  0.382%
17. CCC(=O)c1ccccc1  0.339%
18. C=C(C)CN(CC)c1c([N+](=O)[O-])cc(C(F)(F)F)cc1[N+](=O)[O-]  0.274%
19. C1CCC(C2CCCCC2)CC1  -0.096%
20. Nc1n[nH]c(N)n1  -0.305%
21. CCCCCCI  -0.562%
22. COP(=S)(OC)Oc1c(Cl)cc(C)cc1Cl  -0.85%
23. CNC(=O)Oc1ccc(N(C)C)c(C)c1  -0.855%
24. CCC1(c2ccccc2)C(=O)NC(=O)NC1=O  -0.979%
25. CCCCOC(=O)c1ccccc1N  -2.76%
26. ClC(Cl)C(Cl)Cl  -2.91%
27. O=[N+]([O-])c1ccc2c3c(cccc13)CC2  -4.66%
28. OC(c1ccc(F)cc1)(c1cncnc1)c1ccccc1Cl (stereo not given)  -6.39%
29. CC(=O)CC(c1ccc(Cl)cc1)c1c(O)c2ccccc2oc1=O (stereo not given)  -7.75%
30. CC(C)[N+](=O)[O-]  -8.5%
31. COC(=O)c1ccccc1S(=O)(=O)NC(=O)N(C)c1nc(C)nc(OC)n1  -12.6%

In order of falling “activity change, negative = cytotoxicity” value:
1. CCS(=O)(=O)C(C)(C)S(=O)(=O)CC  3.93% [at 42.5 µM]
2. CN1CCN(C(=O)O[C@H]2c3nccnc3C(=O)N2c2ccc(Cl)cn2)CC1  2.6% [at 42.5 µM]
3. NC1=NC(=O)C(c2ccccc2)O1 (stereo not given)  1.7% [at 42.5 µM]
4. CC1COC2(c3ccccc3Cl)c3cc(Cl)ccc3NC(=O)CN12 (stereo not given)  -0.729% [at 42.5 µM]
5. NC(=O)c1cc([N+](=O)[O-])cc([N+](=O)[O-])c1  -1.91% [at 42.5 µM]
6. COc1ncc(F)c2nc(S(=O)(=O)Nc3c(F)cccc3F)nn12  -6.97% [at 42.5 µM]
7. O=C1OC(c2ccc(O)c(S(=O)(=O)O)c2)(c2ccc(O)c(S(=O)(=O)O)c2)c2c(Br)c(Br)c(Br)c(Br)c21  -8.04% [at 42.5 µM]
8. CCN(CC)CCOC(=O)C(C)(c1ccccc1)c1ccccc1  -9.98% [at 42.5 µM]

With `N#CC(CCc1ccc(Cl)cc1)(Cn1cncn1)c1ccccc1` (stereo not given) the Potency was 48.6 µM (active).
